In PubChem BioAssay (NCI):
The panel holds about 79,000 compounds, 15% with a hit somewhere; the sample as a whole holds those more often. Active and inactive are the calls of the source. Cut-off read from the data, not from the text of the source: active = growth inhibition above about 70%; inactive = the rest.

Experiments:
[1] = NCI Yeast Anticancer Drug Screen. Data for the rad50 strain (AID 155);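 note: 0% = growth of vehicle-only cultures of the same strain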; conditions: S. cerevisiae rad50 strain growth inhibition, active compounds read high
In short: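 Inhibition values express reduced yeast growth in compound-treated cultures relative to vehicle-treated controls.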

[2] = NCI Yeast Anticancer Drug Screen. Data for the mec2-1 strain (AID 157); conditions: S. cerevisiae mec2-1 strain, active compounds read high
In short: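 Mutant yeast (mec2-1) grown with compound; growth inhibition relative to vehicle control reported.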

[3] = NCI Yeast Anticancer Drug Screen. Data for the sgs1 mgt1 strain (AID 161);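 note: 0% = growth of cultures given vehicle only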; conditions: S. cerevisiae sgs1 mgt1 strain, active compounds read high
In short: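 Yeast cells carrying a defined DNA-repair defect were exposed to test compounds. Growth inhibition was measured relative to vehicle-treated controls.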

[4] = NCI Yeast Anticancer Drug Screen. Data for the cln2 rad14 strain (AID 165);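 note: 0% = growth equal to vehicle treated cultures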; conditions: S. cerevisiae cln2 rad14 strain, active compounds read high
In short: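 Readout is yeast growth inhibition versus vehicle-treated controls, using a strain with cln2 and rad14 alterations exposed to compound.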

[5] = NCI Yeast Anticancer Drug Screen. Data for the bub3 strain (AID 167); conditions: S. cerevisiae bub3 mutant strain, active compounds read high
In short: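 Steps: expose the mutant yeast strain to compound; grow alongside vehicle-treated cultures; measure growth; express inhibition against the vehicle cultures.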

[6] = NCI Yeast Anticancer Drug Screen. Data for the mlh1 rad18 strain (AID 175); conditions: S. cerevisiae mlh1 rad18 strain growth inhibition, active compounds read high
In short: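 Genetically defined yeast (DNA repair-deficient) exposed to compounds; growth inhibition determined relative to vehicle.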

[7] = at 5.0 µM (retest, dose inferred, filed as 0.5)
[8] = at 50.0 µM (retest, dose inferred, filed as 5.0)

Measured: growth inhibition

CC(=O)OC1CCC2(C)C3CCC4(C)C(C(C)CCCC(C)C)CCC4C3CCC23OC13C (stereo not given)
inactive: [1]; [7] 2% | [1]; [8] 12% | [1]; at 50.0 µM 31.9% | [2]; [7] -17% | [2]; [8] 23% | [2]; at 50.0 µM 6.2% | [3]; [7] -5% | [3]; [8] 52% | [4]; [7] -3% | [4]; [8] 6% | [4]; at 50.0 µM -19.2% | [5]; [7] -3% | [5]; [8] -4% | [5]; at 50.0 µM -8.05% | [6]; [7] 24% | [6]; [8] 59% | [6]; at 50.0 µM 35.7%
active: [3]; at 50.0 µM 72.7%

Cc1c2ccnc(C(N)=O)c2c(C)c2c1[nH]c1ccccc12
inactive: [1]; [7] 9% | [2]; [7] 12% | [2]; at 50.0 µM 48.1% | [3]; [7] 7% | [3]; at 50.0 µM 38.6% | [4]; [7] 11% | [4]; at 50.0 µM 47.1% | [5]; [7] 7% | [5]; at 50.0 µM 56.1% | [6]; [7] 12%
active: [1]; [8] 90% | [1]; at 50.0 µM 76.1% | [2]; [8] 98% | [3]; [8] 84% | [4]; [8] 79% | [5]; [8] 97% | [6]; [8] 97% | [6]; at 50.0 µM 73.9%

CC(/C(=N/NC(=O)C(N)=O)c1c(Cl)ccc(Cl)c1O)C1(O)C(=O)Nc2ccccc21 (stereo not given)
active: [6]; at 50.0 µM 86.5%
inactive: [1]; [7] 9% | [1]; [8] 53% | [1]; at 50.0 µM 53.8% | [2]; [7] 2% | [2]; [8] 29% | [2]; at 50.0 µM 57.4% | [3]; [7] 9% | [3]; [8] 53% | [3]; at 50.0 µM 52.5% | [4]; [7] 14% | [4]; [8] 18% | [4]; at 50.0 µM 20.5% | [5]; [7] 4% | [5]; [8] 52% | [5]; at 50.0 µM 44% | [6]; [7] 9% | [6]; [8] 32%

Cc1cc(=O)oc2c(C)c3oc(CBr)cc3cc12
inactive: [1]; [7] -11% | [1]; at 50.0 µM 54.1% | [2]; [7] 4% | [2]; [8] 67% | [2]; at 50.0 µM 62.7% | [3]; [7] -17% | [3]; [8] 64% | [3]; at 50.0 µM 69.8% | [4]; [7] 32% | [4]; [8] 56% | [4]; at 50.0 µM 66.2% | [5]; [7] -4% | [5]; [8] 67% | [5]; at 50.0 µM 65.4% | [6]; [7] -2% | [6]; at 50.0 µM 63.1%
active: [1]; [8] 79% | [6]; [8] 75%

O=C(O)c1ccc2c(c1)CC1(C2)Cc2cc3c(cc2C1=O)CCC3 (stereo not given)
inactive: [1]; [7] 34% | [1]; [8] 34% | [2]; [7] 22% | [2]; [8] 22% | [3]; [7] 19% | [3]; [8] 19% | [4]; [7] 21% | [4]; [8] 21% | [5]; [7] 12% | [5]; [8] 12% | [6]; [7] 25% | [6]; [8] 25%
active: [1]; at 50.0 µM 84.3% | [2]; at 50.0 µM 83.8% | [3]; at 50.0 µM 79.5% | [4]; at 50.0 µM 83.1% | [5]; at 50.0 µM 81.8% | [6]; at 50.0 µM 79.9%
